# Hit rate of the full screen: of about 2,200 compounds, about 480 (22%) were called active. These entries were drawn from the full list. Results with a measured potency or affinity are listed apart. A number with no mark means an inactive call. The rule behind the calls is not given here.
# Test: S. Typhimurium GFP fluorescence modified counterscreen for PhoP regulon inhibitor project dose response (AID 1981);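 note: 0% = induced DMSO wells and 100% = uninduced wells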
# Details: 4 h; series mostly up to 150 µM; inhibition: at the top concentration
row,SMILES,inhibition [%]
1,O=C(Nc1ccc(Br)cc1)c1ccc(F)c(S(=O)(=O)NCc2cccs2)c1,-7.31
2,Cc1cc(C)cc(CC(Cc2nc3ccccc3[nH]2)c2nc3ccccc3[nH]2)c1 (stereo unspecified),-0.97
3,O=C(/C=C/c1ccco1)NC(=S)Nc1ccc(N2CCCC2)cc1,3.26
4,Cc1cc2ncn(C3CC(=O)N(Cc4ccc(N5CCCC5=O)cc4)C3=O)c2cc1C (stereo unspecified),-11.8
5,O=C(NC(=Nc1ccccc1)N1CCOCC1)Nc1ccccc1,-10.8
6,Cc1ccc(NC(=O)NCC2CCN(Cc3cccc(Cl)c3)CC2)cc1Cl,15
7,Cc1ccc(NC(=O)c2cc(S(=O)(=O)N3CCC4(CC3)OCCO4)ccc2F)cc1,-7.76
8,COc1ccc(-c2cc(-c3ccc(OC)c(OC)c3)n[nH]2)c(O)c1,13.4
9,COc1ccc(-c2ccc(C#N)c(SCC(=O)NCCc3ccccc3)n2)cc1OC,4.81
10,Cc1cc(C)n2c(SCC(=O)NCc3ccco3)nnc2n1,-0.83
11,COc1ccc(C2COC(=O)C2=N)c(NC(=O)c2ccc(Cl)cc2)c1 (stereo unspecified),-2.01
12,Cc1ccc(C(=O)C2COC(=O)C2)cc1 (stereo unspecified),17.3
13,COc1ccc(OC)c(C(C(=O)NCc2ccco2)N(C(=O)Cn2nnc3ccccc32)C(C)C)c1 (stereo unspecified),7.56
14,Cc1ccc(NC(=O)COc2ncnc3c(Cl)cc(Cl)cc23)cc1[N+](=O)[O-],-16.4
15,O=C(NCc1cccnc1)c1ccc(Cl)cc1[N+](=O)[O-],0.21
16,Cc1ccc(C)c(NC(=S)NCCSc2ccc(Cl)cc2)c1,-11.1
17,O=C1c2cccc(OCC(=O)N3N=C(c4cccs4)CC3c3ccc(F)cc3)c2CCN1Cc1cccnc1 (stereo unspecified),13.8
18,Cc1ccc(NS(=O)(=O)c2ccc(N3C(=O)CCC3=O)cc2)cc1,-4.31
19,CCOc1ccc(NC(=O)Nc2cccs2)cc1,6.84
20,CC(C)CCNC(=O)C12CN(Cc3ccccc3)CC1C(c1cccc([N+](=O)[O-])c1)=NO2 (stereo unspecified),-8.23
21,O=C(Nc1cc(C(F)(F)F)ccc1Cl)C(NCc1ccccc1)c1ccccc1 (stereo unspecified),-8.13
22,Cc1oc(CC(C)C)c(CN)c1C(=O)O,12.2
23,CCOC(=O)C1=C(C)NC(=O)NC1c1c(OCC(=O)N2CCCCC2)ccc2ccccc12 (stereo unspecified),-15.9

row,SMILES,inhibition [%]
1,COc1ccc(C2=NOC(C(=O)Nc3ccc(C)cc3)C2)cc1OC (stereo unspecified),0.99
2,Cc1cc([N+](=O)[O-])cc2ncccc12,12.3
3,C=CCn1c(SCCOc2ccc(OC)cc2)nnc1C(C)NC(=O)c1ccc(OC)cc1 (stereo unspecified),-2.1
4,COc1ccc(-n2c(CNc3ccc(C)cc3)nnc2SCc2ccccc2)cc1,-15.6
5,Cc1ccc2nc(SCC(=O)c3c(C)[nH]c4ccccc34)[nH]c2c1,1.78
6,CCOC(=O)c1c(-c2ccc(C)o2)csc1N,-4.43
7,CCOC(=O)c1ccccc1C(=O)N1CCOCCOCCOCC1,4.51
8,O=C1N2CCCc3cccc(c32)C12Nc1ccccc1S2 (stereo unspecified),-10.7
9,N/C(=N\OC(=O)c1cccs1)C1(c2ccc(Cl)cc2Cl)CC1,-5.97
10,Nc1c(C(=O)Nc2ccc(F)cc2)sc2nc(-c3ccco3)ccc12,6.83
11,CCOc1ccc(N/C=C/C(=O)c2ccc(OC)cc2)c([N+](=O)[O-])c1,-20
12,CCCCCCOC(=O)Sc1nc2ccccc2o1,-4.37
13,CCCCOC(=O)CSc1nc2c(c(=O)[nH]c(=O)n2C)n1C/C=C(\C)Cl,-16
14,O=S1(=O)C=CC(Nc2ccccc2)C1 (stereo unspecified),19
15,C=CCNC(=O)C(=O)NN=C1CCN(C)CC1,-15.8
16,COc1cccc(C(=O)Oc2c(CN3CCOCC3)cc(Cl)c3cccnc23)c1,14.8
17,COc1ccc2nc(NC(=O)C3CCCN3S(=O)(=O)c3ccc(C)cc3)sc2c1 (stereo unspecified),-19.9
18,c1ccc2[nH]c(CSc3nccs3)nc2c1,3.16
19,CC(=O)c1ccc(NC(=S)NC(NC(=O)c2ccco2)C(Cl)(Cl)Cl)cc1 (stereo unspecified),22.7
20,CN(C)c1ccc([C@@H]2[C@@H]([N+](=O)[O-])[C@H]3C=Cc4ccccc4N3[C@H]2C(=O)c2ccc(Cl)cc2)cc1,19.8
21,O=C(O)c1cc(O)c2c(c1)[C@@H]([C@H]1c3cc(C(=O)O)cc(O)c3C(=O)c3c(O[C@@H]4O[C@H](CO)[C@@H](O)[C@H](O)[C@H]4O)cccc31)c1cccc(OC3O[C@H](CO)[C@@H](O)[C@H](O)[C@H]3O)c1C2=O (stereo partly specified),18.6
22,O=C(CCN1C(=O)C2C3C=CC(C3)C2C1=O)N1CCN(c2cccc(Cl)c2)CC1 (stereo unspecified),-1.12
23,CCCOc1ccc(C2NC(=S)NC(c3ccccc3)=C2C(=O)Nc2ccc(C)cc2)cc1OC (stereo unspecified),0.31

row,SMILES,inhibition [%]
1,CCOC(=O)c1c(C)[nH]c(C)c1C(=O)COC(=O)/C=C/c1cccc(F)c1,-26.2
2,c1ccc2c3c([nH]c2c1)-c1[nH]ncc1CC3,-9.62
3,COc1ccc(CCN2CC3=C(C2=O)C(c2ccccc2)NC(=O)N3C)cc1OC (stereo unspecified),-24.7
4,CC1CCN(S(=O)(=O)c2cccc(C(=O)N(C)C3CCS(=O)(=O)C3)c2)CC1 (stereo unspecified),-5.95
5,COc1ccc(O)c(/C=c2/sc3nc4cc(C)c(C)cc4n3c2=O)c1,-26.9
6,CC(=O)Nc1cccc(OCC(=O)Nc2ccc(F)cc2)c1,-10.3
7,O=C1CSc2ccccc2N1Cc1ccc(F)cc1,-15.2
8,COc1ccccc1N1CCN(C(CNS(=O)(=O)c2ccccc2)c2cccnc2)CC1 (stereo unspecified),-4.62
9,CN1CCN(C(c2cccc(C(F)(F)F)c2)c2nnnn2C(C)(C)C)CC1 (stereo unspecified),-4.85
10,CC(=O)c1cccc(NC(=O)Nc2cc3sccc3n2C)c1,-13.4
11,O=C(CN1C(=O)COc2ccccc21)Nc1ccc(F)cc1,-0.13
12,O=C(O)C1CC=CCC1C(=O)NC12CC3CC(CC(C3)C1)C2 (stereo unspecified),-9.99
13,CSCCC(NC(=O)c1cccc(C)c1)C(=O)OCC(=O)NC(=O)c1cccn1C (stereo unspecified),-17
14,CCOC(=O)C1=C(c2ccccc2)N=C2SCC(=O)N2C1c1ccc(O)c(OC)c1 (stereo unspecified),22.2
15,COC(=O)Cn1cc(C(=O)c2ccco2)c2ccccc21,-3.32
16,CCCCn1cnc2sc(-c3ccccc3)cc2c1=O,-2.46
17,Cc1cc2oc(=O)cc(CSc3nc(N)cc(N)n3)c2cc1C,4.49
18,CC1CCN(c2ccc(NC(=S)NC(=O)c3ccc(-c4cccc([N+](=O)[O-])c4)o3)cc2)CC1,0.2
19,COc1ccc(-c2csc(Nc3cccnc3)n2)cc1,-13.4
20,Nc1nnc(SCCOc2ccc(Br)cc2)s1,-21.9
21,c1ccc(-c2cnn3nnnc3n2)cc1,15.6
22,CC(C)CNC(=S)NC1CCCC1,0.61
23,Cc1cc(/C=N/n2cnnc2)c(C)n1-c1ccc(OCc2ccc(F)cc2)cc1,-6.71

row,SMILES,inhibition [%]
1,COc1ccc(/C=C/c2nc3ccccc3n2Cc2ccccc2OC)cc1,-5.86
2,COc1cccc(-n2c(N)c(C(=O)Nc3c(C)n(C)n(-c4ccccc4)c3=O)c3nc4ccccc4nc32)c1,24.6
3,COc1cccc(NC(=S)N/N=C2\CC(C)(C)Oc3ccc(O)cc32)c1,-4.58
4,CCc1cc2c(NCCC(=O)O)nc(C)nc2s1,-5.57
5,CN1c2ccccc2C(O)=C(C(=O)Nc2ccccc2)S1(=O)=O,-25.7
6,O=C(Nc1cccc2ccccc12)c1ccc(Cn2cc(Cl)cn2)cc1,-10.6
7,Cc1cc(C)n(-c2nc(NCCN(C)C)c3c4c(sc3n2)CCCC4)n1,16.5
8,Cc1ccc(-c2nnn(CC(=O)Nc3ccccc3-c3ccccc3)n2)c(-n2cnnn2)c1,-20.2
9,c1ccc(COc2cccc(CN3CCN(c4ccccn4)CC3)c2)cc1,-14.2
10,O=c1[nH]c(CN2CCCCC2)nc2ccccc12,-0.84
11,N#Cc1ccc(COC(=O)c2ccc3c(=O)[nH]c(CN4CCOCC4)nc3c2)cc1,-16.6
12,Cc1cc(C(C)c2ccccc2)c(O)c(CN2CCOCC2)c1C (stereo unspecified),4.28
13,CC1C(C#N)=C(N)OC2=C1C(=O)CCC2 (stereo unspecified),1.35
14,COc1ccc(C2C(C#N)=C(N)OC3=C2C(=O)CCC3)cc1Cn1cc([N+](=O)[O-])cn1 (stereo unspecified),15.4
15,CCN(CC)CCCn1c(=S)[nH]c2cc(OC)c(OC)cc2c1=O,-0.94
16,Cn1c(CO)cnc1SCc1ccc([N+](=O)[O-])cc1,-0.6
17,COc1ccccc1Nc1nc(-c2c(C)[nH]c3ccccc23)cs1,24.6
18,CCc1ccc(OCC(=O)Nc2ccc(-c3cc4ccccc4oc3=O)c(OC)c2)cc1,2.11
19,COc1ccc2oc(=O)cc(C)c2c1,11.9
20,COc1ccc(S(=O)(=O)n2ccc(-c3ccc(OCCN(C)c4ccccn4)cc3)n2)cc1,-16.7
21,OCCNc1ccc(Cl)cc1,-9.47
22,NNC(=S)Nc1ccc(Cl)cc1,6.57
23,Cc1ccc(S(=O)(=O)NC2c3cccc4cccc(c34)C2Sc2n[nH]c(N)n2)cc1 (stereo unspecified),13.9

row,SMILES,inhibition [%]
1,Brc1ccc(-c2cnc3n2CCCC3)cc1,15.1
2,CCCNC1=C(C)C(=O)C2=C(C1=O)C(COC(N)=O)[C@]1(OC)C3NC3CN21 (stereo partly specified),32.6
3,Cc1ccc(S(=O)(=O)c2c(N)n(NC(=O)c3ccco3)c3nc4ccccc4nc23)cc1,-0.13
4,O=C(c1cnsn1)N1CCN(c2ccccc2)CC1,-1.8
5,COc1ccc(OC)c(C2C=C(C34CC5CC(CC(C5)C3)C4)NC(=S)N2)c1 (stereo unspecified),-20
6,O=C(c1[nH]ncc1-c1ccc(Cl)cc1)C1CO1 (stereo unspecified),8.07
7,O=C(CSCc1cccc(CSCC(=O)Nc2ccc3ccccc3c2)n1)Nc1ccc2ccccc2c1,-6.02
8,c1ccc(CSc2nnc(-c3ccncc3)o2)cc1,1.56
9,C=CCNc1nnc(Cl)c2ccccc12,-10.6
10,S=C(NCc1ccncc1)Nc1ccc(Cl)c(Cl)c1,-1.3
11,Cc1cc(-c2csc(NC(=O)c3ccccc3C(F)(F)F)n2)c(C)n1Cc1ccccc1,11.7
12,c1ccc(CN2CCN(c3nc(NCc4ccco4)c4ccccc4n3)CC2)cc1,-2.02
13,c1coc(CNc2ncnc3ccccc23)c1,0
14,Cc1cccc(C(=O)NC(NCc2ccco2)C(Cl)(Cl)Cl)c1 (stereo unspecified),-6.57
15,Cc1ccc2[nH]c3c(NCc4ccco4)ncnc3c2c1,-2.75
16,Oc1ccccc1Nc1nc(NCc2ccco2)c2ccccc2n1,-2.16
17,c1ccc(CNc2nc(N3CCN(Cc4ccccc4)CC3)nc3ccccc23)cc1,-6.01
18,Cc1ccc(-c2nc(NCc3cccnc3)c3ccccc3n2)cc1,0.48
19,c1ccc(CNc2ncnc3ccccc23)cc1,-3.62

# From PubChem BioAssay AID1981 (Southern Research Specialized Biocontainment Screening …, 2009)
